Assay outcomes deposited in PubChem by University of Kansas High Throughput Screening Laboratory.
Pf apPOL inh: Pf-apPOL inhibitors, biochemical, fluorescence; 210,000 tested, 0.25% active; inhibition, % at 10 µM; Plasmodium falciparum apicoplast DNA polymerase (apPOL); Recombinant Pf-apPOL, molecular beacon fluorescence, 1.5 h
mHTT-CaM PPI inh: mutant huntingtin-calmodulin interaction inhibitors – biochemical, AlphaScreen, primary screen | P42858 | AlphaScreen His-mHTT/GST-CaM binding, luminescence | inhibition, % at 15 µM | 190,000 tested, 3.6% active | AID 1671202, 2021
A number is an active result; 0 = inactive; - = not tested or not shown. Shown are actives, neighbours in structure and some others; about 3.5% of the full set was active somewhere. No stated cut-off is given here; in the data, active means inhibition above about 50%; inactive means the rest.

SMILES | Pf apPOL inh | mHTT-CaM PPI inh
O=C(Nc1ccccc1)N1CCc2c(nc3cc(-c4ccccc4Cl)[nH]n3c2=O)C1 | 0 | 0
CCN1C(=O)NC(=O)/C(=C/c2cn(CCOc3ccc(F)cc3)c3ccccc23)C1=O | 0 | 0
CCOc1cccc2c1OC1(CCCCC1)N1N=C(c3cccs3)CC21 (stereo unspecified) | 0 | 0
CC1=NN(c2ccccc2)C(=O)/C1=C/c1ccccc1F | 0 | 0
CC(C)CCNC(=O)c1ccc2c(c1)NC(=O)C1CCCCN21 (stereo unspecified) | 0 | 0
O=C(CCCOc1ccc(Cl)cc1Cl)N1CCN(c2ccc(F)cc2)CC1 | 0 | 76
COc1ccc(C2CC(=O)C3=C(C2)Nc2ccccc2NC3c2ccc(C(F)(F)F)cc2)cc1 (stereo unspecified) | 0 | 53
COc1ccc(C2=CC(c3ccccc3)SC(N)=N2)cc1 (stereo unspecified) | - | 0
COc1ccc(-n2c(SCC(=O)NC3CCCCC3)nc3n[nH]c(C)c3c2=N)cc1 | 0 | 79.0
COc1cc(OC)c(NC(=O)N2CCCC2c2ccccc2F)cc1Cl (stereo unspecified) | 0 | 0
COc1ccc(C2CC(=O)C3=C(C2)Nc2ccccc2NC3c2cccc([N+](=O)[O-])c2)cc1OC (stereo unspecified) | 0 | 0
O=C(NCCc1csc(C2CCCN(C(=O)C3CCCCC3)C2)n1)C1CC1 (stereo unspecified) | 0 | 0
CN(C)c1ccc(Nc2nc(-c3cccnc3)cs2)cc1 | 0 | 0
O=C(O)c1ccc([N+](=O)[O-])c2c1NCC1CC=CC21 (stereo unspecified) | 0 | 0
COc1cc(CN2CCCCCC2)cc([N+](=O)[O-])c1O | 0 | 0
CCCCC1(CC(=O)Nc2ccc(F)cc2)C(=O)N(c2ccccc2)N(c2ccccc2)C1=O | 0 | 98.0
CCOc1ccccc1NC(=O)CN(c1ccc(F)cc1)S(C)(=O)=O | 66 | 0
Cc1ccc(-n2c(SCc3ccccc3)nc3[nH]ncc3c2=O)cc1 | 0 | 0
Cc1cccc(N2C=C(C(=O)N3CCOCC3)S(=O)(=O)c3ccc(Cl)cc32)c1 | 0 | 0
O=C(CCSc1ccc(Cl)cc1)N1CCN(c2ccc(F)cc2)CC1 | 0 | 0
COc1cc(C=C2Oc3c(ccc4c3CN(CCN3CCOCC3)CO4)C2=O)cc(OC)c1OC | 0 | 89
O=C(CSc1ccc(F)cc1)Nc1nnc(Cc2cccs2)o1 | 0 | 0
CCc1nnc(SCC(=O)Nc2cccc(C(F)(F)F)c2)nc1CC | 0 | 0
Cc1nc(C)c2c(n1)N(CCC1=CCCCC1)C(=O)CC2 | 0 | 0
CCC(=O)NC(=Nc1nc(C)c2cc(C)c(C)cc2n1)NC(=O)CC | 52.5 | 0
SMILES | Pf apPOL inh | mHTT-CaM PPI inh
Cn1nc(-c2nc(C3CC3)no2)c2c1CCN(C(=O)NC1CCCCC1)C2 | 0 | 0
COc1cccc(C(=O)NCc2cccnc2-c2ccc(F)cc2)c1 | 0 | 0
COc1ccc(Cl)cc1Nc1nc(SC)nc2c1CCC2 | 0 | 0
O=C1C(N2CCCN(S(=O)(=O)c3cc(F)cc(F)c3)CC2)CCN1CC1CC1 (stereo unspecified) | 0 | 0
CN(C)c1ccc(Nc2nc(-c3ccc(Cl)c(Cl)c3)cs2)cc1 | 0 | 82
O=C1CSC(c2ccc(Cl)cc2Cl)N1c1ccc(Br)cn1 (stereo unspecified) | 0 | 0
c1ccc(-c2csc(Nc3ncccn3)n2)cc1 | 0 | 0
COc1ccc(-c2cc(C(F)(F)F)n3nc(C(=O)O)c(Cl)c3n2)cc1OC | 0 | 83
O=C(O)c1cc(Cl)ccc1-c1ccc(/C=C/c2cc(C(F)(F)F)[nH]c(=O)n2)o1 | 0 | 0
Oc1c(C=Nc2ccc(F)cc2)[nH]c2ccc(Br)c(Cl)c12 | 0 | 0
CC1=CC(=O)C(C(C)C)=C/C1=N\OC(=O)c1ccccc1C | 0 | 0
O=S(=O)(c1cccc(C(F)(F)F)c1)N1CCC(CN2CCCCCC2)CC1 | 0 | 98
COC(=O)c1ccc(N2CCN(C(C)C)CC2)c(NC(=O)Cc2ccc(F)cc2)c1 | 0 | 0
COc1ccccc1N1CCN(C(=O)c2nn(-c3ccc(F)cc3)c(=O)cc2OC)CC1 | 0 | 0
CC(=O)Nc1ccc(NC(=O)c2ccc(Cl)cc2Cl)cc1 | 0 | 0
COc1ccc(OC)c(Nc2nc(C)nc3sc(C)cc23)c1 | 0 | 52
CC1(C)C(C=C(Cl)Cl)C1C(=O)Nc1cccc(C(F)(F)F)c1 (stereo unspecified) | 0 | 53.0
CCn1cc(S(=O)(=O)CC(=O)Nc2ccc(C)cc2C)c2ccccc21 | 0 | 0
COc1ccc(NS(=O)(=O)c2ccc(NS(C)(=O)=O)cc2)cc1 | 55 | 0
O=C(CSC1CCCC1)NCCn1nc(-c2ccco2)ccc1=O | 0 | 0
C/C=C(\C)CN1CCN(C/C=C/c2ccccc2)CC1 | 0 | 0
Oc1ccccc1C(Nc1nccs1)c1ccc2cccnc2c1O (stereo unspecified) | 0 | 100
N#CC(C#N)C(C#N)(C#N)C1CCC/C(=C\c2ccco2)C1=O (stereo unspecified) | 0 | 99
COc1ccc(CCNC(=O)c2nc(-c3cccc(F)c3)n3c2CCCCC3)cc1OC | 0 | 51
O=C(NCc1ccco1)N1CCc2nc3cc(-c4ccccc4Cl)[nH]n3c(=O)c2C1 | 0 | 68
SMILES | Pf apPOL inh | mHTT-CaM PPI inh
O=C(Nc1ccccc1)c1ccc(N2CCC(NCc3ccc(F)cc3)C2)nc1 (stereo unspecified) | 0 | 0
CCNC(=O)C1CC(c2ccc(F)c(C)c2)CN(C(=O)c2ccccc2)C1 (stereo unspecified) | 0 | 93
CC1(C)C(C=C(Cl)Cl)C1C(=O)Nc1ccc(S(=O)(=O)Nc2ncccn2)cc1 (stereo unspecified) | 0 | 0
Cn1ccc2c(N(c3ccccc3)C3CCCCC3)cc3c(c21)C1CCC3O1 (stereo unspecified) | 0 | 0
Nc1ccc2nc(C(F)(F)F)[nH]c2c1 | - | 0
CCSc1ccccc1C(=O)Nc1nnc(-c2ccsc2)o1 | 0 | 84
Cc1ccc(C)c(NC(=O)CN2CCC3(CC2)N=C(c2ccc(F)cc2)C(=O)N3)c1 | 0 | 51
Cc1[nH]n(-c2ccccc2)c(=O)c1C=Nc1cc(Br)ccc1O | 0 | 89
O=C(CN1CCc2ccccc2C1C(=O)N1CCCCC1)Nc1ccc(Cl)cc1F (stereo unspecified) | 0 | 0
Cn1ccnc1SCc1cc(=O)c(OC(=O)CC2CCCCC2)co1 | 0 | 0
Cc1ccc(-n2c(SCC(=O)c3cccc([N+](=O)[O-])c3)nc3[nH]ncc3c2=O)cc1Cl | 0 | 0
O=C(NCc1ccc(F)cc1Cl)C1CCCN(c2nccc3sccc23)C1 (stereo unspecified) | 0 | 0
CCNC(=O)N1CC=C(C(=O)Nc2cccc(C)c2)CC1 | 0 | 0
CNC(=O)C1CCc2nc(N3CCN(C(C)=O)CC3)sc2C1 (stereo unspecified) | 0 | 0
CCN(CC)c1ccc(NC2=C(n3nnc4ccccc43)C(=O)c3ccccc3C2=O)cc1 | 0 | 70
COc1ccc(C2=NNC(c3ccc(Br)cc3)C2)c(O)c1 (stereo unspecified) | 0 | 0
CC1=CC(C)(C)Nc2cc(C(C)(C)C)c(O)cc21 | 0 | 95
Cc1ccc(S(=O)(=O)Nc2cccc(NS(=O)(=O)c3ccc(C)cc3)n2)cc1 | 0 | 0
CC1=NN(c2ccccc2)C(=O)/C1=C/c1ccc(O)c(Cl)c1 | 0 | 0
